Only some compounds are listed: those with a hit (about 1.1% of all), similar ones and a draw of the others.
VDR inh: inhibitors of human vitamin D receptor | 400,000 tested, 0.93% active | VDR-SRC2-3 peptide fluorescence polarization, 2 h | Potency, µM, for the others: max response, negative = inhibition, actives largely listed as inhibitors | P11473
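Fluorescence polarization assay measuring small-molecule disruption of VDR binding to the coregulator peptide SRC2-3. Compounds were pin-transferred (23 nl) into the reagent mix and incubated 2 h at room temperature before reading.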
PGK inhibitor: inhibitors of T. brucei phosphoglycerate kinase; AID 602233; PGK/GAPDH coupled, Kinase-Glo luminescence, 60 min; 380,000 tested, 0.043% active; Potency, µM (highest dose often 57.5 µM), without a hit: top-dose activity change, negative = inhibition, actives largely listed as inhibitors; also: nearly all actives have a fitted effect of over 60% in size
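Recombinant glycosomal PGK reaction used 1,3-bisphosphoglycerate generated in-well by GAPDH (100nM final) in 100mM TEA pH 7.6, 5mM MgCl2, 0.01% Tween-20. After 60 minutes at room temperature, ATP was read by Kinase-Glo Plus luminescence end-point.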
Tb PFK inh: T. brucei PFK enzyme inhibition; Potency, µM (highest dose often 57.5 µM), for the others: at the top dose activity, negative = inhibition, hits mostly inhibitors; 330,000 tested, 0.17% active; T. brucei PFK, ADP-Glo luminescence;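 also: 0% = uninhibited 1x PFK enzyme wells and -100% = no-enzyme wells; nearly all actives have a fitted effect of over 60% in size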
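PFK 1.25 nM, F6P 0.5 mM, ATP 0.1 mM, 0.1 M TEA pH 8.0, 5 mM MgCl2, 0.01% Tween20, 0.1% BSA; 45 min RT. ADP-Glo readout. qHTS titration up to 57 uM; curves fitted, compounds curve-classed.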
GLS inh: glutaminase GLS (human) inhibition. O94925. GLS enzymatic activity, qHTS titration. Potency, µM (highest dose often 45.5 µM), for the others: at the highest dose activity change, negative = inhibition, most hits filed as inhibitors. 410,000 tested, 0.21% active. AID 624170
Target sequence (O94925 whole entry, looked up): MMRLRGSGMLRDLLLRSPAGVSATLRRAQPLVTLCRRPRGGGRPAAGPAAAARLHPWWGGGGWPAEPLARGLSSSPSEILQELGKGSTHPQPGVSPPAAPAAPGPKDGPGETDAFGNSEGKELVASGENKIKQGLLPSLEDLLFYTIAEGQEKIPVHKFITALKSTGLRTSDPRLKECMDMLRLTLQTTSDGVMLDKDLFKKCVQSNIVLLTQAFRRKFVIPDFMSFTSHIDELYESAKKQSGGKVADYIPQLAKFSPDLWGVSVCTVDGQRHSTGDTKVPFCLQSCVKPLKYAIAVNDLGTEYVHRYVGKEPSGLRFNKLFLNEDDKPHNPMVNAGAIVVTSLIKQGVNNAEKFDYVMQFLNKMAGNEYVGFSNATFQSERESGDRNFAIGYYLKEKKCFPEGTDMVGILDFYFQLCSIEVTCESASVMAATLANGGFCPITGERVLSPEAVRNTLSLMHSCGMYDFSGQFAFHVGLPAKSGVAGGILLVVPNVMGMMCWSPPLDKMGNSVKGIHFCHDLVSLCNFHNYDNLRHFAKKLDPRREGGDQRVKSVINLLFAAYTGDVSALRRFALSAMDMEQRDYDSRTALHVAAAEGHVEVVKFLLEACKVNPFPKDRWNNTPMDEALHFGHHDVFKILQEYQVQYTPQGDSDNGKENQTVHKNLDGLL
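Compounds were pin-transferred onto hKGA, after which L-glutamine (1 mM solution) and a detection mix of glutamate oxidase, HRP and Amplex Red were added. Initial and 30 min RT fluorescence reads were collected.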
Pin1 inhibitor: blocks the human prolyl isomerase Pin1. Q13526. AID 504891. 390,000 tested, 0.009% active. Pin1 FP peptide displacement, HiFluor488, 10 min. Potency, µM (top dose mostly 115 µM), without a hit: top-dose activity, negative = inhibition, actives largely listed as inhibitors; active = well fitted inhibition curve with a large enough effect in the polarisation, with a control signal flat, not every such curve was filed as active; inconclusive = small, poorly fitted or top-dose-only effect, or effect the other way, or a change in a side signal; inactive = no such curve, though single readings can be large or run the other way; the % refers to the polarisation
The depositor's hits bear a star; ! = a repeat was not active. Unless noted, calls follow the shape of the dose curve; as a rule, active = well fitted curve in the direction sought with a large enough effect; inconclusive = small, poorly fitted or top-dose-only effect, or another doubt; inactive = no such curve, though single readings can be large; an effect the other way counts as inactive or inconclusive. Unless noted, % is scaled to controls: 0 for no effect and ±100 for the full control effect; potency is read from the fitted curve at half-maximal effect.

`COc1ccccc1C(=O)/C=C/c1ccc(N2CCCCC2)c([N+](=O)[O-])c1` gave VDR inh 79.4µM*, PGK inhibitor 4.6%, Tb PFK inh 1.5%, GLS inh 3.5% and Pin1 inhibitor -11.0%.
Screening COc1ccccc1N1CCN(C(=O)c2c(-c3c(F)cccc3Cl)noc2C)CC1 returned VDR inh -11.1%, PGK inhibitor inactive, Tb PFK inh -6.2%, GLS inh -5.6% and Pin1 inhibitor -3.8%.
Screening Cc1noc(NS(=O)(=O)c2cccc3c(N(C)C)cccc23)c1C returned VDR inh 25.1µM*.
Cc1noc(C)c1C(=O)N(CC(=O)Nc1ccc(Cl)c(C(F)(F)F)c1)Cc1ccco1 was read as VDR inh 27.5%, PGK inhibitor -5.2%, Tb PFK inh -11.6%, GLS inh -11.4% and Pin1 inhibitor 2.4%.
`CC(=O)Oc1ccccc1C(=O)C=Cc1cccc([N+](=O)[O-])c1` gave VDR inh 22.4µM*, PGK inhibitor -2.4%, GLS inh -8.8% and Pin1 inhibitor 0.3%.
Oc1cccc(/C=N/NC(=S)Nc2cccnc2)c1O was read as VDR inh 0.4%, PGK inhibitor -15.7%, Tb PFK inh -7.3%, GLS inh 10µM* and Pin1 inhibitor inconclusive.
For O=C(NC1CC1)c1sc2cc([N+](=O)[O-])ccc2c1Cl the results were VDR inh -7.6%, PGK inhibitor -12.0%, Tb PFK inh 0.1%, GLS inh -6.7% and Pin1 inhibitor 8.6%.
Screening Cc1ccc(S(=O)(=O)c2cc(Nc3ccccc3)ccc2O)cc1 returned VDR inh -10.1%, PGK inhibitor 2.8%, Tb PFK inh 4.9%, GLS inh 7.3% and Pin1 inhibitor -23.0%.
For O=C(O)C(O)c1ccco1 (stereo unspecified) the results were VDR inh -14.0%, PGK inhibitor 14.1µM*, Tb PFK inh 4.78µM*, GLS inh inconclusive and Pin1 inhibitor inconclusive.
For COC1=CC(=O)c2ccccc2C1=O the results were VDR inh -14.0%, PGK inhibitor -7.0%, Tb PFK inh 0.0%, GLS inh 3.9% and Pin1 inhibitor -3.4%.
COC(=O)CCS(=O)(=O)c1nc(-c2ccccc2)cc(C(F)(F)F)n1 was read as VDR inh 20µM*, PGK inhibitor -11.2%, Tb PFK inh -17.6%, GLS inh 4.2% and Pin1 inhibitor -1.9%.
Screening CC(=O)Nc1c(O)cc(Br)c2nonc12 returned VDR inh -21.0% and Pin1 inhibitor -0.2%.
Screening CC(C)(C)c1cc(O)c(C(C)(C)C)cc1O returned VDR inh 28.2µM*.
Cc1c2oc3c(C)ccc(C(=O)N[C@@H]4C(=O)N[C@H](C(C)C)C(=O)N5CCC[C@H]5C(=O)N(C)CC(=O)N(C)[C@@H](C(C)C)C(=O)O[C@@H]4C)c3nc-2c(C(=O)N[C@@H]2C(=O)N[C@H](C(C)C)C(=O)N3CCC[C@H]3C(=O)N(C)CC(=O)N(C)[C@@H](C(C)C)C(=O)O[C@@H]2C)c(N)c1=O was read as VDR inh 44.7µM*! and GLS inh -14.4%.
For O=C1CC(C(=O)N2CCN(c3ccccc3O)CC2)CN1Cc1ccccc1 (stereo unspecified) the results were VDR inh -17.1%, PGK inhibitor inactive, Tb PFK inh -0.2%, GLS inh 5.01µM* and Pin1 inhibitor 5.5%.
CC(C)OC(=O)n1c(=S)oc2ccccc21 was read as VDR inh -9.3%, Tb PFK inh -6.6%, GLS inh 63.1% and Pin1 inhibitor 5.0%.
Screening Cc1ccc(-n2c(=O)c3c(cnn3C)n(Cc3ccccc3F)c2=O)cc1 returned VDR inh 3.1%, PGK inhibitor 6.2%, GLS inh 2.6% and Pin1 inhibitor 10.4%.
Screening O=S(=O)(c1ccc2[nH]c3c(c2c1)CCCC3)N1CCCCC1 returned VDR inh 89.1µM*, PGK inhibitor -3.6%, Tb PFK inh 1.0%, GLS inh -1.0% and Pin1 inhibitor 11.3%.
Screening COc1ccc(C(=S)N2CCN(c3cccc(Cl)c3)CC2)c(OC)c1 returned VDR inh inconclusive, PGK inhibitor inactive, Tb PFK inh 0.9%, GLS inh -14.6% and Pin1 inhibitor 13.0%.
For CC1=C(/C=C/C(C)=C/C=C/C(C)=C/C(=O)O)C(C)(C)CCC1 the results were VDR inh 44.7µM*!, PGK inhibitor -7.7%, Tb PFK inh 0.0%, GLS inh -3.9% and Pin1 inhibitor -4.9%.
Screening CC(/C=C\c1ccccc1)=C/C(=O)O returned VDR inh -10.2%, PGK inhibitor 0.0%, Tb PFK inh 2.9%, GLS inh 8.8% and Pin1 inhibitor -3.9%.
For COC(=O)C(CC(C)C)NC(=O)C(N)Cc1ccccc1 (stereo unspecified) the results were VDR inh -8.6%, PGK inhibitor -6.5%, Tb PFK inh 6.1%, GLS inh 0.3% and Pin1 inhibitor 0.9%.
CCN1CCN(S(=O)(=O)c2ccc(Cl)c(C(=O)N(C)Cc3ccco3)c2)CC1 was read as VDR inh 0.9%, PGK inhibitor 3.3%, Tb PFK inh -5.9%, GLS inh -0.2% and Pin1 inhibitor 1.1%.
COc1cccc(CSc2nc3n(n2)C(c2cccc(F)c2)C(C(=O)Nc2ccccc2C)=C(C)N3)c1 (stereo unspecified) was read as VDR inh 13.8%, PGK inhibitor -10.0%, GLS inh -5.3% and Pin1 inhibitor 2.8%.
CCCc1ccc(/C=C2\C(=O)c3ccccc3C(O)=C2C(=O)OCC)cc1 was read as Tb PFK inh -13.6%.
For CCOC(=O)C1=C(O)c2ccccc2C(=O)/C1=C\c1ccc(CC)cc1 the results were VDR inh 3.55µM*, PGK inhibitor inactive, Tb PFK inh 12.2%, GLS inh 18.0% and Pin1 inhibitor -4.9%.
For CCOC(=O)C1=C(C)C(c2ccc(OC)cc2)NC(=O)N1 (stereo unspecified) the results were VDR inh -3.7%, PGK inhibitor inactive, Tb PFK inh -8.1%, GLS inh 2.3% and Pin1 inhibitor 2.3%.
Screening CC[C@@H](C)[C@@H](CO[C@@H](Cc1ccccc1)C(=O)N[C@@H](CCS(C)(=O)=O)C(=O)OC(C)C)NC[C@@H](N)CS returned VDR inh 10µM*.
C/C(CC(=O)Nc1ccc2ccccc2c1)=N\NC(=O)c1cnccn1 was read as VDR inh -7.8%, PGK inhibitor -5.2%, Tb PFK inh -2.8%, GLS inh 10.0% and Pin1 inhibitor 0.2%.
`Oc1ccccc1N=Cc1sc2ccccc2c1Cl` gave VDR inh 0.4%, PGK inhibitor -0.2%, Tb PFK inh -7.2%, GLS inh 21.5% and Pin1 inhibitor 40.8%.
Screening CC(C)(C)[C@@H]1CCC(=O)N(CC[C@H](Sc2ccc(Br)cc2)c2ccccc2)CC1 returned VDR inh -26.3%, PGK inhibitor inactive, Tb PFK inh 0.9%, GLS inh -1.5% and Pin1 inhibitor 22.0%.

Assay outcomes: PubChem BioAssay, National Center for Advancing Translational Sciences (NCATS)
